# Assay results reported in PubChem BioAssay.
# Assay: JC-1 mitochondrial signal, unstimulated HepG2 cells – cell-based, JC-1 fluorescence, 24 h, 100 nL compound, profiling panel (AID 1167); note: test concentration not given here
# Conditions: HepG2 mitochondrial potential, higher = more signal
row,Structure (SMILES),z-score
1,CC(C)[Si]1(C(C)C)O[C@@H](c2ccccc2)c2cc(-c3ccc(-c4ccc(Cl)c(Cl)c4)o3)nc(-c3ccccc3)c21,-1.87
2,OCCCC1=CC(c2cccs2)N(Cc2cc3c(cc2Br)OCO3)CC1 (stereo not given),-0.578
3,CCOC(=O)C[C@H]1[C@H](OC(=O)c2ccc(C(=O)c3ccccc3)cc2)[C@@H](NC(=O)c2ccc3ccccc3c2)c2cc(OCCCO)ccc2N1C(=O)Cc1ccc(OC)cc1,1.32
4,C=C(CC1([C@@H](NP(=O)(c2ccccc2)c2ccccc2)[C@H]2C[C@@H]2CCCC)CC1)c1ccccc1,-2.48
5,COc1cc(COC(C)=O)ccc1OC(C)=O,-0.367
6,C=C(CCCC)/C(=C/C[C@@H](OC(=O)c1ccncc1)c1ccc(OCCO)cc1)c1cc(C(=O)OC)ccc1OC,2.46
7,C=C(CCCC)C(=O)CC[C@@H](OC(=O)c1ccccc1-c1ccccc1C(=O)O)c1ccc(OCCO)cc1,-1.4
8,COCCOC(=O)N1C(=O)[C@@]2(c3cc(C#CCC(C(=O)OC)C(=O)OC)ccc31)[C@H](C(=O)Nc1nc3ccccc3s1)[C@H]1C(=O)O[C@H](c3ccccc3)[C@H](c3ccccc3)N1[C@@H]2c1ccccc1OCCO,-2.23
9,NC(=O)N1C(=O)C2C(C1=O)C1C=C(c3ccc(CO)cc3)C2C(c2cccs2)N1Cc1cccc(OC(F)(F)F)c1 (stereo not given),-1.7
10,COCCOC(=O)N1C(=O)[C@@]2(c3cc(C#CCNC(N)=O)ccc31)[C@H](C(=O)N1CCN(c3ncccn3)CC1)[C@H]1C(=O)O[C@H](c3ccccc3)[C@H](c3ccccc3)N1[C@@H]2c1ccc(OCCO)cc1,-2.07
11,CCCc1cc2c(n1Cc1cc(F)cc(F)c1)C(C)C1CN(C(=O)c3ccccc3)C(C)(C(=O)OC)C21 (stereo not given),2.5
12,CCCC[C@@H]1C[C@H]1[C@@H](NC(=O)c1ccco1)c1ccc(-c2ccccc2)cc1,-1.07
13,C=CC[C@@]12N=C(c3ccc(OCCCO)cc3)O[C@@H]1c1ccccc1N(C)C2=O,0.0239
14,COC(=O)[C@@]1(Cc2ccccc2)N=C(c2ccc(OCCCO)cc2)O[C@H]1c1ccccc1,-2.02
15,COc1cccc(-c2cccc(=O)o2)c1,-1.27
16,C=C[C@H](CO[Si](CC)(CC)CC)N(Cc1ccc(OC(C)=O)c(OC)c1)S(=O)(=O)c1ccc(Br)cc1,-1.25
17,NC(=O)NCC#Cc1ccc2c(c1)[C@]1(C(=O)N2)[C@H](c2ccc(O)cc2)N2[C@H](c3ccccc3)[C@H](c3ccccc3)OC(=O)[C@H]2[C@@H]1C(=O)O,-1.2
18,COC(=O)C[C@H]1O[C@]2(C(=O)N(C)c3ccccc32)[C@@H](C)[C@@H]1[Si](C)(C)F,0.65

row,Structure (SMILES),z-score
1,O=C1C2C=CC(C(O)c3cc(C(F)(F)F)cc(C(F)(F)F)c3)N(n3cnnc3)C2C(=O)N1Cc1ccccc1 (stereo not given),-0.605
2,Cc1nc2cc(Br)ccc2c(=O)o1,1.37
3,C=C(CCCC)/C(=C/C[C@@H](OC(C)=O)c1ccc(OCCO)cc1)c1cnc2ccccc2c1,1.65
4,COc1cc2c(cc1O)C(C1CC1)N(Cc1sc3ccccc3c1Cl)CC2 (stereo not given),-3.67
5,COc1cc2c(cc1O)C(c1cccs1)N(C)CC2 (stereo not given),-1.13
6,CN1C=C(C(=O)OCCS(C)(=O)=O)C(C(=O)OCCS(C)(=O)=O)=CC(c2ccc(CO)cc2)=CC1C1CC1 (stereo not given),2.14
7,Cc1ccc(N2C(=O)c3ccccc3[C@@H](C(=O)NC3CC3)[C@@H]2c2ccc(CO)cc2)nc1,-0.0756
8,O=C1C[C@@](C(=O)NCC(F)(F)F)(c2ccc([N+](=O)[O-])cc2)[C@@H](c2ccc(CO)cc2I)N1C1CCCCC1,0.548
9,Cc1ccc(S[C@]2(C(=O)NCCCN(C)C)CC(=O)N(Cc3cc(C(F)(F)F)cc(C(F)(F)F)c3)[C@@H]2c2ccc(CO)cc2)cc1,0.263
10,C=C(COC)/C(=C/C[C@@H](OC(=O)c1ccncc1)c1ccc(CO)o1)c1cc(C(=O)OC)ccc1OC,0.232
11,C=C[C@H](OC)[C@@H](OC(=O)Nc1ccc(OC)cc1)c1ccc(O)c(F)c1,-2.39
12,COCCOC(=O)N1C(=O)[C@@]2(c3cc(C#CC4(O)CCCCCC4)ccc31)[C@H](c1ccccc1OCCO)N1[C@H](c3ccccc3)[C@H](c3ccccc3)OC(=O)[C@H]1[C@@H]2C(=O)N1CCN(c2ncccn2)CC1,0.673
13,C=CC(=C)[C@H]1Oc2ccccc2S(=O)(=O)N2CCC[C@@H]12,-0.708
14,[N-]=[N+]=Nc1ccccc1[C@@H]1OC(c2ccc(OCCCO)cc2)=N[C@]1(Cc1ccccc1)C(=O)N1CCOCC1,0.593
15,COCCOC(=O)N1C(=O)[C@@]2(c3cc(C#CCCO)ccc31)[C@H](C(N)=O)[C@H]1C(=O)O[C@H](c3ccccc3)[C@H](c3ccccc3)N1[C@@H]2c1ccc(O)cc1,-0.537
16,C=C(C(=O)CC[C@@H](OC(=O)c1cccnc1)c1ccccc1OCCO)C(C)C,-1.17
17,C=CCNC(=O)[C@H]1[C@@H]2C(=O)O[C@@H](c3ccccc3)[C@@H](c3ccccc3)N2[C@@H](c2ccccc2OCCO)[C@]12C(=O)Nc1ccc(C#CCC(C(=O)OC)C(=O)OC)cc12,-0.64
